Screens from PubChem BioAssay.
An excerpt weighted towards active compounds, which were near 19% of everything screened.
IL1B secr inh – qHTS for Inhibitors of Inflammasome Signaling: IL-1-beta AlphaLISA Primary Screen; THP-1 LPS/ATP IL-1B secretion, AlphaLISA, 16 h; hits give low values; activity change, % at 57.5 µM; 360,000 compounds, 4.7% hits; AID 743279, 2014; in the data active means activity change below about -50%; inconclusive means mostly about -30% to -49%
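THP-1 cells pretreated 1 hr with compounds (up to 57.5 uM final), then stimulated with LPS (250 ng/mL final) plus ATP (1.25 mM final); secreted IL-1B measured by AlphaLISA after 16 hr, decreased signal indicating inhibition.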
TDP1 cell noCPT – qHTS for Inhibitors of human tyrosyl-DNA phosphodiesterase 1 (TDP1): qHTS in cells in absence of CPT. DT40 Tdp1-/- hTDP1 cells, no CPT, ATP luminescence, 48 h. Potency, µM (titrated, usually from 46.2 µM), without a hit: at the highest dose activity change, negative = growth inhibition, most hits filed as inhibitors. 420,000 compounds, 15% hits; further: potency means the concentration at half of the fitted maximal effect; nearly all actives have a fitted effect of over 55% in size
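A cellular qHTS used chicken DT40 cells lacking endogenous Tdp1 but carrying stably transfected human TDP1. Compounds were applied without camptothecin, and cell growth kinetics were judged by ATP-dependent luminescence after ≥48 hr.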
HT1080NT lethal – qHTS for induction of synthetic lethality in tumor cells producing 2HG: qHTS for the HT-1080-NT fibrosarcoma cell line; HT-1080-NT fibrosarcoma viability, CellTiter-Glo ATP luminescence, 48 h; AID 686970, 2013; Potency, µM (titrated, usually from 46.1 µM), without a hit: at the highest dose activity, negative = less viability, actives largely listed as cytotoxic; 360,000 compounds, 1.6% hits;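 further: NT is the 2HG producing partner of a matched IDH1 knockdown line; potency means the concentration at half of the fitted maximal effect; 0% = DMSO-treated cells and -100% = media-only wells without cells; nearly all actives have a fitted effect of over 55% in size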
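HT-1080-NT fibrosarcoma cells (2HG-overproducing), 750 cells/well in RPMI with 5% FBS, dosed after 2 h and incubated 48 h at 37C. CellTiter-Glo luminescence normalized to DMSO and no-cell wells; concentration-response curves fitted and classed.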
HT1080 IDH1KD tx – qHTS for induction of synthetic lethality in tumor cells producing 2HG: qHTS for the HT-1080-IDH1KD cell line | HT-1080 IDH1 knockdown viability, ATP luminescence, 48 h | Potency, µM (top dose mostly 46.1 µM), inactives show top-dose activity, negative = toxicity, actives largely listed as cytotoxic | 360,000 compounds, 2% hits | AID 686971, 2013;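 further: potency means the concentration at half of the fitted maximal effect; 0% = DMSO wells and -100% = cell-free medium wells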
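HT-1080-IDH1KD cells (IDH1 knocked down), 750/well in RPMI with 5% FBS, treated with compound 48 h at 37 degrees C. Viability by CellTiter-Glo luminescence, normalised to DMSO and no-cell wells; concentration-response curves classed.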
DT40 TDP1 CPT – qHTS for Inhibitors of human tyrosyl-DNA phosphodiesterase 1 (TDP1): qHTS in cells in presence of CPT. chicken DT40 Tdp1-/-;hTDP1 cells + 20 nM CPT, ATP luminescence, 48 h. Potency, µM (doses to about 46.2 µM), inactives show at the highest dose activity change, negative = growth inhibition, hits mostly inhibitors. 420,000 compounds, 12% hits; further: potency means the concentration at half of the fitted maximal effect; nearly all actives have a fitted effect of over 55% in size
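Chicken DT40 Tdp1-/- cells stably complemented with human TDP1 were seeded at 400 cells/well in medium containing 20 nM camptothecin, exposed to pin-transferred compounds, and grown at 37 °C for at least 48 hr. Viability was read as ATP luminescence.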
uPA generation – qHTS for Inhibitors of Cell Surface uPA Generation; Potency, µM (titrated, usually from 38.3 µM), for inactives: top-dose activity change, negative = inhibition, usual class: inhibitors; cell surface uPA generation assay, qHTS; 330,000 compounds, 0.31% hits; active means well fitted inhibition curve with a large enough effect; inconclusive means small, poorly fitted or top-dose-only effect; inactive means no such curve, though single readings can be large or run the other way; tested in mouse RAW 264.7 cells; further: potency means the concentration at half of the fitted maximal effect; nearly all actives have a fitted effect of over 55% in size
Active calls of the source: *; ? = inconclusive; / = not tested or not shown; ! = a repeat was not active; [ ] = another dose, or the depositor's remark. Unless noted, the call rests on the fitted dose curve; in most records, active means well fitted curve in the direction sought with a large enough effect; inconclusive means small, poorly fitted or top-dose-only effect, or another doubt; inactive means no such curve, though single readings can be large; an effect the other way counts as inactive or inconclusive. Unless noted, on the % scale 0 is the no-effect control and ±100 the full control effect.

SMILES | IL1B secr inh | TDP1 cell noCPT | HT1080NT lethal | HT1080 IDH1KD tx | DT40 TDP1 CPT | uPA generation
N=C(SC1CC(=O)N(c2ccc(F)cc2)C1=O)N1N=C(c2ccccc2)CC1c1ccccc1 (stereo not drawn) | 16 | ? | 1% | 0% | 16µM* | 3%
COc1cc(/C=C2\SC(N)=NC2=O)cc(OC)c1 | -11 | ? | -1% | -12% | 18µM* | 2%
CCOC(=O)c1c(NC(=O)C2C3C=CC(C3)C2C(=O)O)sc2c1CCC(CC)C2 (stereo not drawn) | -4 | ? | ? | ? | 16µM* | -11%
COCCn1c(C)cc(C(=O)CSc2ncn[nH]2)c1C | 18 | -2% | 2% | -1% | 2% | /
C#CCN(C)CC/C=C1\c2ccccc2CSc2ccccc21 | -8 | ? | -27% | ? | -20% | -10%
CCc1ccc(-c2cc(C(=O)O)c3ccccc3n2)s1 | 26 | ? | -19% | -11% | -13% | ?
CCS(=O)(=O)N1Cc2cc(C(=O)NCCOC)nc(-c3cccc(-c4ccncc4)c3)c2[C@H]1CCO | -13 | -3% | 2% | -10% | -11% | /
CCCn1c(SCC(=O)Nc2nc(-c3ccc(OC)cc3)cs2)nc2c1c(=O)n(C)c(=O)n2C | -2 | ? | -1% | -2% | ? | -2%
Cc1c(C(=O)Nc2cccc(F)c2)cnn1-c1ccccc1 | -23 | 15µM* | -1% | -20% | 18µM* | -2%
CNC(=S)N/N=C/c1cccc(OCc2ccccc2F)c1 | -6 | 23µM* | ? | -15% | ? | -15%
Cc1ccc(-c2cc(N)n(-c3ccc(C)cc3)n2)cc1 | 1 | ? | 6% | -3% | ? | -3%
O=C(C1CCC(CNc2nc(=S)[nH]c3ccccc23)CC1)N1CCN(c2ccccn2)CC1 (stereo not drawn) | ? | 18µM* | 6% | 4% | 18µM* | 10%
COc1cccc(CCN2CCC(CNS(=O)(=O)c3cc(-c4cc(C)no4)ccc3C)CC2)c1 | -62* | ? | ? | ? | ? | ?
Cc1cnc(SCc2ccccn2)nc1C1CCCN(C(=O)c2ccc3[nH]c(C)c(C)c3c2)C1 (stereo not drawn) | / | ? | / | / | -1%[9.04 µM] | /
O=C(Nc1nccs1)c1cccc(N2C(=O)c3cccc4c([N+](=O)[O-])ccc(c34)C2=O)c1 | -106* | 3.7µM* | 21µM* | 16µM* | 5.2µM* | -10%
Cc1ncc(CO)c(/C=N/NC(=S)Nc2ccc(Cl)c(Cl)c2)c1O | 29 | 13µM* | -13% | -28% | 16µM* | -17%
O=[N+]([O-])c1ccc2nc(C(O)C(O)c3nc4ccc([N+](=O)[O-])cc4[nH]3)[nH]c2c1 (stereo not drawn) | 21 | -27% | -4% | -9% | -17% | 6%
Cn1c(=O)oc2cc(S(=O)(=O)CCC(=O)NCc3ccc(Cl)cc3)ccc21 | / | -11% | / | / | -5% | /
CCN(CC)S(=O)(=O)c1cccc(C(=O)Nc2sc3c(c2C#N)CCC(C)C3)c1 (stereo not drawn) | / | ? | / | / | -27% | /
O=C1C(Cl)=C(NCCc2ccccc2)C(=O)N1CCc1ccccc1 | -19 | -27% | -1% | 0% | -5% | -2%
CCCS(=O)(=O)N1CCCC(C(=O)c2ccccc2OC)C1 (stereo not drawn) | 13 | 12% | 14% | 8% | -1% | 10%
CCOC(=O)N1CCN(C(=O)c2oc3ccc(S(=O)(=O)N4CCCCCC4)cc3c2C)CC1 | -2 | 13µM* | -14% | -11% | 15µM* | -5%
O=C(NCCSc1ccccc1)c1ccc(Br)cc1 | -6 | -5% | 14% | 26% | 0% | -2%
O=C(Nc1ccc2nc(SCC(=O)N3CCOCC3)sc2c1)c1cccc(Br)c1 | / | 8.2µM* | / | / | 13µM* | /
N#Cc1c2n(c3c(=O)n(Cc4ccccc4Cl)cnc13)CCCCC2 | -21 | ? | -5% | -19% | 18µM* | 13%
SMILES | IL1B secr inh | TDP1 cell noCPT | HT1080NT lethal | HT1080 IDH1KD tx | DT40 TDP1 CPT | uPA generation
CC(C)S(=O)(=O)C/C(N)=N/OC(=O)c1cc(Cl)cc(Cl)c1 | / | -7% | 6% | 9% | 11% | 2%
CC1CC(C)CN(c2oc(-c3ccc(OCc4ccccc4Cl)cc3)nc2C#N)C1 (stereo not drawn) | / | ? | / | / | -11% | /
CCSC1=C(C#N)C2(CCCC2)C(C#N)=C(N)N1 | -17 | 16µM* | -4% | -2% | 7.3µM* | -9%
COc1cc(CCC(=O)Nc2ccc(Cl)c(C(F)(F)F)c2)cc(OC)c1OC | -13 | 8.2µM* | 5% | 2% | 18µM* | 2%
Cc1ccc(S(=O)(=O)Nc2ccc3ccccc3c2[N+](=O)[O-])cc1 | 25 | ? | ? | -21% | ? | -1%
CC(Nc1ncnc2ccccc12)c1ccccc1 (stereo not drawn) | -14 | 0.73µM* | ? | -5% | 1.2µM* | -9%
O=C1CC(c2ccccc2)CC(=O)N1c1ccc(C(F)(F)F)cc1 | 18 | -12% | -1% | -2% | -7% | 9%
CC(NS(=O)(=O)c1ccc(Br)cc1)C(c1cccs1)N1CCOCC1 (stereo not drawn) | 10 | ? | -8% | 12% | 18µM* | 2%
COc1cc(C(=O)Nc2ccc3nc(N4CCOCC4)sc3c2)cc(OC)c1OC | 62 | ? | 6% | -2% | ? | 2%
Cc1ccc(C(=O)NCC(c2cccs2)S(=O)(=O)c2cccs2)cc1C (stereo not drawn) | / | 21µM* | / | / | 12µM* | /
O=C(CSc1ccc([N+](=O)[O-])cc1)NNC(=O)c1ccccc1F | -5 | -28% | 18% | 0% | -16% | 2%
Cc1ccccc1CCNC(=O)c1cc2cc(S(=O)(=O)N3CCCCC3)ccc2n1C | / | 18µM* | / | / | 10µM* | /
CCCCCn1c(C(C)NC(=O)c2ccccc2)nc2ccccc21 (stereo not drawn) | / | -33% | / | / | ? | /
O=C1C=C(c2cc3ccccc3s2)C[C@@H](c2ccc(Cl)cc2)C1 | -14 | ? | -8% | -10% | 9.2µM* | 8%
CCN(CC)CCNCc1cc(Cl)ccc1OCc1ccccc1F | -90* | ? | 23µM* | ? | ? | 6%
O=C(CCN1C(=O)c2ccccc2Sc2ncccc21)Nc1ccc(F)cc1 | / | ? | / | / | 16µM* | /
COCCCNC(=S)NCCNc1nc2cc(C)cc(C)c2cc1C#N | ? | ? | -16% | -14% | ? | /
